Assay outcomes: PubChem, National Center for Advancing Translational Sciences (NCATS)
Most compounds without a hit are left out; they make up all but 2.4% or so of the library.
Pol kappa inh-1 – qHTS for Inhibitors of Polymerase Kappa; purified Pol kappa, fluorescent DNA synthesis assay, 10 min; 400,000 compounds, 0.53% hits; Potency, µM (doses to about 107 µM), actives largely listed as inhibitors
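10 nM Pol kappa preincubated 15 min at room temperature with compounds, then reaction started with substrate at 50 nM final. Fluorescence read kinetically at 0 and 10 min; buffer-only wells served as negative control.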
Pol iota inh – qHTS for Inhibitors of Polymerase Iota. DNA polymerase iota (Homo sapiens), Q9UNA4. Pol iota fluorescent replication assay, 10 min. Potency, µM (titrated, usually from 115 µM), usual class: inhibitors. 390,000 compounds, 1% hits
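Fluorescent replication assay read twice, at 0 min and 10 min after adding 50 nM (final) substrate. Enzyme (10 nM) and compounds were first incubated 15 min at room temperature; enzyme-free buffer wells were negative controls.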
Pol eta inh-1 – qHTS for Inhibitors of Polymerase Eta; Potency, µM (series often up to 114 µM), actives largely listed as inhibitors; DNA polymerase eta (Homo sapiens), Q9Y253; recombinant Pol eta, fluorescent DNA replication assay; AID 588591, 2011; 390,000 compounds, 1.2% hits
Target sequence (Q9Y253 whole entry, looked up): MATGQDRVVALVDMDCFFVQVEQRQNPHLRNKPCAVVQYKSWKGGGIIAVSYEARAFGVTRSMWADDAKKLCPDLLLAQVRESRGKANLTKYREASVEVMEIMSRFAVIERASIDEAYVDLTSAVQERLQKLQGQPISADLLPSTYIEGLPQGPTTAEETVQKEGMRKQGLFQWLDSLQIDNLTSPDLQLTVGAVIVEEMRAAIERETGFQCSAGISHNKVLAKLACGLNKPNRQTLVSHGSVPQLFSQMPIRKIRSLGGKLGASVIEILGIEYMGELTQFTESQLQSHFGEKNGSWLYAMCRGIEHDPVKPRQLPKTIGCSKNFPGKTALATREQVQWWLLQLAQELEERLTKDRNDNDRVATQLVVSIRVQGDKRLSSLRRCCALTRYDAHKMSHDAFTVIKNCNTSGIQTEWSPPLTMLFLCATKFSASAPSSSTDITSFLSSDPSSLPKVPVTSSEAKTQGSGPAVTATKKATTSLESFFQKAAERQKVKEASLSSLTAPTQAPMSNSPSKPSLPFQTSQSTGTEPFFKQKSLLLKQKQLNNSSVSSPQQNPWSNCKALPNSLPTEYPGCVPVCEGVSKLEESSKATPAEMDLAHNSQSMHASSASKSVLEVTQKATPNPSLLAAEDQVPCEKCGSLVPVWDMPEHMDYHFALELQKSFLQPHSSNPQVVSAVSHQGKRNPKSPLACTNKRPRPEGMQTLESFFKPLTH
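Pol eta (10 nM) was preincubated with compounds for 15 min at room temperature, after which fluorescent replication substrate (50 nM final) was added to start the reaction. Fluorescence was read kinetically at 0 and 10 min.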
Pol beta inh – qHTS Assay for Inhibitors of DNA Polymerase Beta. P06746. AID 485314, 2010. Potency, µM (series often up to 114 µM), usual class: inhibitors. 340,000 compounds, 1.3% hits. Pol beta primer extension/strand displacement, fluorescence kinetic
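Pol beta (10 nM) and compounds were preincubated 15 min at room temperature, then 50 nM substrate (final) started primer extension/strand displacement. Reads were taken at 0 and 10 min; concentration-response data were fitted to a four-parameter Hill equation.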
TDP1 block – qHTS Assay for Inhibitors of Tyrosyl-DNA Phosphodiesterase (TDP1) | 350,000 compounds, 0.28% hits | recombinant TDP1, AlphaScreen DNA substrate cleavage | Potency, µM (highest dose often 130 µM), usual class: inhibitors | AID 485290, 2010; also: nearly all actives have a fitted effect of over 40% in size
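E. coli-derived human Tdp1, 1 nM final. Cpd preinc 15 min RT; substrate 15 nM final, 5 min RT; AS bead mix 10 ug/ml final, 10 min RT. Signal loss = tyrosine-FITC cleavage. No-enzyme wells = max signal.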
GALK inh confirm – Confirmation Assay for Inhibitors of Human Galactokinase (GALK); shares compounds with Pol eta inh-1; Potency, µM (series often up to 115 µM), hits mostly inhibitors; purified GALK, Kinase-Glo ATP depletion luminescence; 150 compounds, 70% hits
GALK redox cs – Confirmatory Assay for Inhibitors of Human Galactokinase (GALK): Phenol-HRP redox assay counterscreen. shares compounds with Pol eta inh-1. Phenol red-HRP H2O2 redox cycling, absorbance 600 nm. Potency, µM (series often up to 115 µM), hits mostly inhibitors. 150 compounds, 40% hits. AID 2035, 2009
HEK293 viability – Secondary Assay for Inhibitors of Human Galactokinase (GALK): HEK-293 Cell Viability Assay. shares compounds with Pol eta inh-1. HEK-293 viability, ATP luminescence (CellTiter-Glo), 24/48 h. Potency, µM (top dose mostly 46.1 µM), hits mostly inhibitors. 170 compounds, 10% hits. AID 2547, 2010
Pol kappa inh-2 – qHTS for Inhibitors of Polymerase Kappa: Confirmatory Assay for Cherry-picked Compounds; shares compounds with Pol eta inh-1; purified Pol-kappa, fluorescent strand-displacement substrate; Potency, µM, most hits filed as inhibitors; 920 compounds, 76% hits
Pol eta inh-2 – qHTS for Inhibitors of Polymerase Eta: Confirmatory Assay for Cherry-picked Compounds. shares compounds with Pol eta inh-1. Pol eta primer extension, TAMRA/BHQ fluorescence, 10 min. Potency, µM, usual class: inhibitors. 2,600 compounds, 64% hits
Each line names hits and unclear results; the compound was inactive in the other large screens (follow-up assays come after a bar, where shown). Calls follow the shape of the dose curve; as a rule, active = well fitted curve in the direction sought with a large enough effect; inconclusive = small, poorly fitted or top-dose-only effect, or another doubt; inactive = no such curve, though single readings can be large; an effect the other way counts as inactive or inconclusive.

Nn1cc(Br)c(=O)[nH]c1=O	TDP1 block inconclusive (no result: Pol iota inh, Pol eta inh-1, Pol beta inh)
COc1cc(NS(=O)(=O)c2ccc(N/C=C(\C#N)c3nc4cc(Cl)ccc4o3)cc2)nc(OC)n1	Pol eta inh-1 35µM | Pol eta inh-2 inconclusive
Cc1ccc(NC(=O)CN2C(=O)c3ccccc3Sc3ccc(C(=O)N4CCOCC4)cc32)c(Cl)c1	Pol iota inh inconclusive
Cc1cccc(OCC(=O)N(Cc2ccc(C(C)(C)C)cc2)Cc2ccco2)c1	none
Cc1ccc2nc(Cl)c(/C=N/Nc3ccc(C(=O)O)cc3)cc2c1	Pol kappa inh-1 inconclusive, Pol eta inh-1 22µM (no result: TDP1 block) | Pol eta inh-2 27
Cc1ccc(S(=O)(=O)/N=C2/NC(=O)/C(=C\c3cc(Br)cc(Br)c3O)S2)cc1	Pol iota inh inconclusive, Pol eta inh-1 22µM, Pol beta inh inconclusive | GALK inh confirm 24µM | GALK redox cs inactive | HEK293 viability inactive
Cc1ccc(NC(=O)CN(c2ccccc2)S(=O)(=O)N(C)C)cc1C	none
O=[N+]([O-])c1ccc(CNc2ccc(F)cc2)s1	none
COc1ccccc1NC(=O)Nc1cnccn1	none
COc1cc(/C=C/c2ccc3cccc([N+](=O)[O-])c3n2)ccc1OCC(=O)O	Pol kappa inh-1 inconclusive, Pol iota inh inconclusive, Pol eta inh-1 20µM, Pol beta inh inconclusive | Pol kappa inh-2 inconclusive | Pol eta inh-2 75.7
COc1cc(/C=C2\CCCc3c2nc2ccccc2c3C(=O)O)cc([N+](=O)[O-])c1O	Pol kappa inh-1 79µM, Pol iota inh 13µM, Pol eta inh-1 20µM, Pol beta inh 14µM, TDP1 block inconclusive | Pol eta inh-2 48
O=C(CCN1C(=O)/C(=C/c2cccs2)SC1=S)Nc1ccc(C(=O)O)cc1	Pol iota inh inconclusive, Pol eta inh-1 45µM, Pol beta inh 32µM | Pol kappa inh-2 75
Cc1c(C(=O)N2CCCC2)sc(NC(=O)c2ccc(Cl)cc2)c1C#N	none | GALK inh confirm inconclusive | GALK redox cs inactive | HEK293 viability inactive
Nc1c(C(=O)NCc2ccco2)sc2nc3c(cc12)C(=O)CCC3	Pol kappa inh-1 inconclusive, Pol iota inh inconclusive, Pol eta inh-1 31.6µM, Pol beta inh 31.6µM | Pol eta inh-2 53.6
COc1cccc(C2c3c(ncn(-c4ccc(-c5ccccc5)cc4)c3=N)Oc3ccc4ccccc4c32)c1 (stereo not drawn)	none (no result: Pol kappa inh-1, Pol iota inh, Pol eta inh-1, Pol beta inh)
Cn1nc2c(c1C(=O)O)CCCC2	Pol kappa inh-1 inconclusive, Pol iota inh inconclusive, Pol eta inh-1 8.9µM, Pol beta inh inconclusive (no result: TDP1 block) | Pol eta inh-2 27
CC(C)(C)OC(=O)NCc1nnc(-c2nc3ccccc3[nH]2)o1	none (no result: Pol kappa inh-1, Pol iota inh, Pol eta inh-1, Pol beta inh)
